Shown are actives, neighbours in structure and some others; about 2.5% of the full set was active somewhere.
TrxR1 substrate = qHTS Assay for Substrates of Mammalian Selenoprotein Thioredoxin Reductase 1 (TrxR1): qHTS. Thioredoxin reductase 1, cytoplasmic (Rattus norvegicus), O89049. purified TrxR1 substrate turnover, NADPH consumption readout. Potency, µM (highest dose often 114 µM), inactives show at the highest dose activity change, negative = substrate turnover. hit rate 0.01% among 390,000. AID 588456, 2011; also: potency is read from the fitted curve at half-maximal effect; % is scaled to controls: 0 for no effect and ±100 for the full control effect; nearly all actives have a fitted effect of over 50% in size
Target sequence (O89049 whole entry, looked up): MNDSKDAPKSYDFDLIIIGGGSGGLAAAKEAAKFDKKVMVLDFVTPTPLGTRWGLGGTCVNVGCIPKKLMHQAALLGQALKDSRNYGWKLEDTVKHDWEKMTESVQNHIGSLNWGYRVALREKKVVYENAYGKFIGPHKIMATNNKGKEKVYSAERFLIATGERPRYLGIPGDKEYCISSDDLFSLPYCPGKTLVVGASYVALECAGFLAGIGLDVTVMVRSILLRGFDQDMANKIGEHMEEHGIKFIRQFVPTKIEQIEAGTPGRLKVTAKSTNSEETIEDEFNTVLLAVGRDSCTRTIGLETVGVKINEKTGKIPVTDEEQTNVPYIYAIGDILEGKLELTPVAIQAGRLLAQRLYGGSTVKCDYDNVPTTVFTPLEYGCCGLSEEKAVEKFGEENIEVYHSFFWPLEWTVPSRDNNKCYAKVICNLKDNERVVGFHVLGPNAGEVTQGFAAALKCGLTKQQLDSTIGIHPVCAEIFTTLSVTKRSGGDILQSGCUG
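Rat TrxR1, dispensed at 90 nM, was prereduced with 400 uM NADPH (final) for 5 min at ~22 deg C, then incubated with compound 15 min before 400 uM selenite. A first-read NADPH fluorescence drop versus no-compound background flagged substrates.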
ClpP mod = qHTS Assay for Activators of ClpP; Potency, µM (titrated, usually from 57.5 µM), without a hit: at the highest dose activity change, negative = active; purified B. subtilis ClpP, FRET peptide cleavage, 20 min; AID 651965, 2013; hit rate 1.9% among 340,000; ATP-dependent Clp protease proteolytic subunit (Bacillus subtilis (strain 168)), P80244; active = well fitted falling curve with a large enough effect; inconclusive = small, poorly fitted or top-dose-only effect; inactive = no such curve, though single readings can be large or run the other way; also: potency is read from the fitted curve at half-maximal effect; the source files actives as falling curves though it sought activators and does not explain the sign; nearly all actives have a fitted effect of over 65% in size
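Purified B. subtilis ClpP, 10 microg/mL final in Tris/HCl pH8 with KCl, BSA, glycerol and Tween-20, cleaved an Abz/nitrotyrosine-quenched decapeptide. Fluorescence (ex 320, em 430) was read at 0 and 20 min at room temperature. Delta was normalized to 5.8 microM ADEP and DMSO/no-enzyme controls.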
rTrxR1 inhibitor = qHTS Assay for Inhibitors of Mammalian Selenoprotein Thioredoxin Reductase 1 (TrxR1): qHTS. Potency, µM (titrated, usually from 114 µM), inactives show top-dose activity change, negative = inhibition, usual class: inhibitors. Thioredoxin reductase 1, cytoplasmic (Rattus norvegicus), O89049. recombinant rTrxR1, NADPH fluorescence consumption, selenite substrate. AID 588453, 2011. hit rate 1% among 390,000; also: potency is read from the fitted curve at half-maximal effect; % is scaled to controls: 0 for no effect and ±100 for the full control effect; nearly all actives have a fitted effect of over 65% in size
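Rat TrxR1 (90 nM in the dispensed reagent) was pre-reduced with 400 uM NADPH for 5 min at room temperature, then incubated with compound for 15 min. After 400 uM selenite was added, NADPH fluorescence (Ex 340/Em 450 nm) was followed for 8 min.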
Anesthetic bind = qHTS Assay for Identification of Novel General Anesthetics | Ferritin light chain (Equus caballus), P02791 | apoferritin/1-aminoanthracene competitive binding, fluorescence | Potency, µM (top dose mostly 77.5 µM), without a hit: top-dose activity change, negative = displacement, actives largely listed as inhibitors | hit rate 0.074% among 350,000; also: potency is read from the fitted curve at half-maximal effect; % is scaled to controls: 0 for no effect and ±100 for the full control effect; nearly all actives have a fitted effect of over 20% in size
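In PBS, apoferritin at 10 uM is loaded with 1-AMA from a 50% saturated solution. After 10 min of compound exposure at ambient temperature, reduced 535 nm fluorescence indicates probe displacement.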
miR-21 reporter = qHTS Assay for Modulators of miRNAs and/orActivators of miR-21; HeLa miR-21 FLuc reporter, luciferase, 48 h; Potency, µM (series often up to 38.3 µM), for inactives: at the highest dose activity change, positive = activation, actives largely listed as activators; 340,000 tested, under 10 active; AID 2288, 2010;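 also: % of control where 0% means no effect; miR-21 action dims this reporter so a rising signal means less miR-21 action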
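Compounds were titrated across several concentrations (up to approximately 40 uM) and incubated 48 hours with HeLa miR-21-FLuc reporter cells (miR-21 target sequence downstream of FLuc, endogenous miR-21). Readout was firefly luciferase luminescence after lytic detection reagent.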
ClpP inh valid = qHTS Assay for Activators of ClpP: Hit Validation of Inhibitors; hit rate 40% among 470; shares compounds with ClpP mod; Potency, µM (highest dose often 57.5 µM), without a hit: top-dose activity change, negative = inhibition, actives largely listed as inhibitors; purified B. subtilis ClpP, FRET-FV substrate cleavage, 20 min; AID 743245, 2014; also: potency is read from the fitted curve at half-maximal effect; % is scaled to controls: 0 for no effect and ±100 for the full control effect; nearly all actives have a fitted effect of over 70% in size
* marks the source's active call; other numbers are inactive results; ? = inconclusive; . = not tested or not shown; [ ] = dose if it differs, or a comment. Unless noted, calls follow the shape of the dose curve; as a rule, active = well fitted curve in the direction sought with a large enough effect; inconclusive = small, poorly fitted or top-dose-only effect, or another doubt; inactive = no such curve, though single readings can be large; an effect the other way counts as inactive or inconclusive.

SMILES | TrxR1 substrate | ClpP mod | rTrxR1 inhibitor | Anesthetic bind | miR-21 reporter | ClpP inh valid
COc1ccc(-n2c(=O)c3c(c4cc(OC)ccc4n3C)n(Cc3cccc(OC)c3)c2=O)cc1 | 19.7% | 2.51µM* | 27.2% | 57.5% | -5.9% | 21.7µM*
COC(=O)c1cccc(NC(=O)c2cc3sccc3n2C)c1 | 6.1% | -6.0% | 4.3% | -12.9% | -24.2% | .
CCn1ccc2cc(S(=O)(=O)N3CCC(C(=O)NCCc4ccccc4Cl)CC3)ccc21 | 11.1%[57.1 µM] | -12.4% | 46.6%[57.1 µM] | 73.9% | -1.0% | .
COc1cccc(-c2nc(-c3ccc(NC(=O)c4cccs4)cc3)no2)c1 | 43.3% | 41.0% | 18.9% | -14.1% | -43.5% | ?
c1ccc2nc(-c3nc4ccccc4o3)ccc2c1 | 44.8% | 8.91µM* | -7.7% | 0.4% | 25.2% | 21.7µM*
O=C(Cc1cccs1)Nc1ccc(-c2nnc(-c3ccccc3)o2)cc1 | 43.5% | 8.91µM* | 1.3% | . | . | 12.2µM*
CCCC(=O)Nc1ccc2oc(-c3ccc(OC)c(Br)c3)nc2c1 | 36.9%[57.1 µM] | 8.91µM* | 24.4%[57.1 µM] | -14.5% | -39.5% | 24.3µM*
O=c1oc2ccccc2cc1-c1nnc(-c2cccc(Br)c2)o1 | 1.2% | 0.708µM* | -16.1% | -17.9% | -7.7% | ?
CC(C)CCNc1ncnc2c1nnn2Cc1ccccc1Cl | -6.2% | 10µM* | -7.9% | -15.5% | -0.1% | -2.4%
Cc1cc(C)cc(C(=O)N(Cc2ccco2)c2c(N)n(Cc3ccccc3)c(=O)[nH]c2=O)c1 | -2.5% | 10µM* | 1.4% | . | . | -1.3%
COc1cccc(CSc2nc3n(n2)C(c2cccs2)C(C(=O)Nc2ccccc2C)=C(C)N3)c1 (stereo not drawn) | -2.8%[57.1 µM] | 1.0% | 16.0%[57.1 µM] | -0.8% | 3.1% | .
Cc1ccc(-c2cc(C(=O)NCc3ccccc3Cl)c3ccccc3n2)cc1C | 1.0%[57.1 µM] | 4.47µM* | 14.1%[57.1 µM] | 3.4% | -9.0% | 27.3µM*
CSc1ccc(S(=O)(=O)N2CCC(C(=O)NCCCn3ccnc3)CC2)cc1 | 3.9% | 1.7% | 9.6% | -5.0% | -0.2% | .
COC(=O)N1C(=O)[C@](c2ccccc2)(C(C)C)N1C(=O)OC | 3.0%[57.1 µM] | -0.4% | ? | -10.0% | 1.8% | .
CCOC(=O)c1cccc(NC(=O)c2cc3ccccn3n2)c1 | -8.6%[57.1 µM] | -2.8% | -4.6%[57.1 µM] | -6.6% | -20.0% | .
Oc1c(C(c2ccccc2Cl)N2CCN(Cc3ccccc3)CC2)sc2nc(-c3ccco3)nn12 (stereo not drawn) | -4.8%[57.1 µM] | -1.6% | -5.6%[57.1 µM] | ? | 7.2% | .
COc1ccc(-c2ccc(-c3nnc(Cc4ccc(OC)c(OC)c4)o3)cc2)cc1 | 15.2%[57.1 µM] | 2µM* | 5.0%[57.1 µM] | -14.5% | -6.6% | ?
CC(CNC(=O)Cc1ccc(NC(=O)N2CCSc3ncccc32)cc1)c1ccccc1 (stereo not drawn) | -3.7% | ? | 14.7% | -11.8% | 8.4% | .
Cc1cccc(NC(=O)CSc2nc3ccccc3nc2N2CCOCC2)c1C | 6.3% | 2.2% | 25.0% | -0.4% | -2.5% | .
O=C(CC1N=C2c3ccccc3N=C(SCc3ccccc3Cl)N2C1=O)NC1CCCCC1 (stereo not drawn) | -0.6%[57.1 µM] | -4.1% | 8.3%[57.1 µM] | -4.3% | -3.6% | .
Cc1cccc2nc(-c3cccc(NC(=O)c4ccc(Cl)cc4)c3)cn12 | 5.8% | 37.5% | 9.8% | 3.2% | -6.1% | .
COc1ccc2nc3n(c(=O)c2c1)-c1cc2ccccc2cc1C(=O)NC3Cc1ccccc1 (stereo not drawn) | . | 5.62µM* | . | . | . | ?
COc1ccc(-c2ccc(N(C)C)cc2)cc1[C@H]1[C@H]2C=CC[C@@H](C)[C@@H]2C(=O)N1Cc1ccccc1 | 16.7% | 2.24µM* | 17.2%[57.1 µM] | -10.9% | -0.8% | 34.3µM*
O=C(Cc1ccc(OCCc2ccccc2)cc1)NO | 10.5%[0.0914 µM] | 1.2% | 19.1% | . | . | .

Screens from PubChem.
